A selection: hits, their analogues and other compounds. The true share with any hit is near 7.3%.
Rab9 prom act – activators of Rab9 promoter | Huh7 Rab9 promoter-luciferase reporter, luminescence, 24 h | Potency, µM (highest dose often 9.22 µM), usual class: activators | 2.8% of 320,000 active | AID 485297; also: nearly all actives have a fitted effect of over 60% in size
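Rab9 promoter-driven luciferase in stably transfected Huh7 cells; 1500 cells/well rested 2 h, exposed to compound in DMSO for 24 h at 37 °C, 5% CO2. Luminescence read 10 min after adding luciferase reagent at ambient temperature.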
NPC1 promoter act – activators of NPC1 promoter | Huh7 NPC1 promoter luciferase reporter, 24 h | Potency, µM (highest dose often 9.22 µM), most hits filed as activators | 2.4% of 320,000 active | AID 485313; also: nearly all actives have a fitted effect of over 60% in size
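Huh7 reporter cells (NPC1 promoter driving luciferase) are dosed with compound for 24 h at 37 °C, 5% CO2; luciferase detection reagent is then added and luminescence measured after 10 min at ambient temperature.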
ELG1 genotoxic – inducers of genotoxicity in HEK293T ELG1-luciferase cells | Potency, µM (series often up to 46 µM), usual class: activators | 1.3% of 330,000 active | AID 504466 | HEK293T ELG1-luciferase reporter, luminescence, 16 h; also: nearly all actives have a fitted effect of over 60% in size
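Screening used a luciferase reporter fused to human ELG1 in HEK293T cells. Luminescence was read on a CCD plate imager after 16 hr exposure and 30 min ONE-Glo incubation.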
FLuc counter – inhibits or activates purified firefly luciferase, miR-21 counter-screen. P08659. purified FLuc, Km substrates, luminescence inhibition. Potency, µM (top dose mostly 57.5 µM), most hits filed as inhibitors. 6.9% of 360,000 active; also: nearly all actives have a fitted effect of over 55% in size
Target sequence (P08659 whole entry, looked up): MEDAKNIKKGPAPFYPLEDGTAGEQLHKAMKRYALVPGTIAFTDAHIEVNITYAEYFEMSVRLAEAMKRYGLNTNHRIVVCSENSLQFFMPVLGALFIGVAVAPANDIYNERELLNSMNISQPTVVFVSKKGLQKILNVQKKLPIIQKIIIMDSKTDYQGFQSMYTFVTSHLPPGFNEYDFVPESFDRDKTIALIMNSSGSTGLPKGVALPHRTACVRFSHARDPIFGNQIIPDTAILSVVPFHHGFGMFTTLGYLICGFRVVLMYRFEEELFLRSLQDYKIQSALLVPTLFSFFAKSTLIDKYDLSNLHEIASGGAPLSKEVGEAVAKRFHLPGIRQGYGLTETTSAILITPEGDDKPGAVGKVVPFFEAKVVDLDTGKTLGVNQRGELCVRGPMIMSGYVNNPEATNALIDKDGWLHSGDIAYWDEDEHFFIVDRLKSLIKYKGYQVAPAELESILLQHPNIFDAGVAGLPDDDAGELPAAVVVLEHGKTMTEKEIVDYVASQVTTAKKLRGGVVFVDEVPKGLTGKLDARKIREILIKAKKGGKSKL
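Purified P. pyralis luciferase, 10 nM final, with Km-level 10 uM D-luciferin and 10 uM ATP in 50 mM Tris acetate pH 7.5, 10 mM Mg acetate, 0.01% Tween-20, 0.05% BSA; 6-point qHTS titration about 60 µM downward; luminescence read.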
SMN2 splice enh – increases expression of the SMN2 splice variant. HEK293 SMN2-luciferase splicing reporter, luminescence, 30-36 h. Potency, µM (doses to about 46.1 µM), actives largely listed as activators. 2.8% of 210,000 active. AID 1458; also: nearly all actives have a fitted effect of over 55% in size
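HEK293 cells carry an SMN2 minigene-luciferase reporter in which exon 7 inclusion puts luciferase in frame. Cells were seeded at 2000 cells/well, attached for 10-12 hours, then exposed to compounds for 30-36 hours at 37C before ONE-Glo luminescence.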
p53 reactivator – mutant p53 re-activation in reporter cells; Potency, µM (series often up to 92.2 µM), usual class: activators; H1299 p53-A138V BP100-luciferase reporter, luminescence, 24 h; 0.063% of 320,000 active; AID 504706; also: nearly all actives have a fitted effect of over 45% in size
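p53-null H1299 cells stably carrying temperature-sensitive p53-A138V and a BP100-luciferase reporter were pinned with compounds (4-point, 1:5 series) and held 24 hrs at 37 deg C. Luminescence was read 10 min after detection reagent.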
Hits are given with their value. Calls follow the shape of the dose curve; as a rule, active = well fitted curve in the direction sought with a large enough effect; inconclusive = small, poorly fitted or top-dose-only effect, or another doubt; inactive = no such curve, though single readings can be large; an effect the other way counts as inactive or inconclusive.

How did O=C(NCCO)/C(=C\c1ccco1)NC(=O)c1cccs1 do in these assays?
Rab9 prom act: inactive; NPC1 promoter act: inactive; ELG1 genotoxic: inactive; FLuc counter: inactive; SMN2 splice enh: inconclusive; p53 reactivator: inactive

What do the screens show for `Nc1nnc(-c2cccc([N+](=O)[O-])c2)o1`?
Rab9 prom act: inactive; NPC1 promoter act: inactive; ELG1 genotoxic: inactive; FLuc counter: inactive; p53 reactivator: inactive

Results for CCC1(C)Cc2c(sc(NC(=S)NC(=O)c3ccccc3)c2C#N)CO1 (stereo not drawn) ?
Rab9 prom act: inactive; NPC1 promoter act: inactive; ELG1 genotoxic: inactive; FLuc counter: 6µM; SMN2 splice enh: inactive; p53 reactivator: inconclusive

What do the screens show for `CCN1C(=O)c2ccc(C(=O)Nc3ccc4c(c3)OCO4)cc2C1=O`?
Rab9 prom act: inactive; NPC1 promoter act: inactive; ELG1 genotoxic: inconclusive; FLuc counter: 2.7µM; p53 reactivator: inactive

Results for CCCCc1ccc(NC(=O)CSCc2cc(=O)[nH][nH]2)cc1 ?
Rab9 prom act: inactive; NPC1 promoter act: inactive; ELG1 genotoxic: inactive; FLuc counter: 12µM; SMN2 splice enh: inactive; p53 reactivator: inactive

What do the screens show for `Cc1nn(-c2ccccc2)c(C)c1C(=O)NNC(=O)C(F)(F)F`?
Rab9 prom act: inactive; NPC1 promoter act: inactive; ELG1 genotoxic: inactive; FLuc counter: inactive; p53 reactivator: inactive

How did O=C(/C=C/c1cccc(C(F)(F)F)c1)OCC(=O)N1CCN(c2ccccc2)CC1 do in these assays?
ELG1 genotoxic: inactive; p53 reactivator: inactive

What do the screens show for `CC1C(=O)N2CCCc3cc(NC(=O)COc4ccccc4)cc1c32` (stereo not drawn)?
Rab9 prom act: inactive; NPC1 promoter act: inactive; ELG1 genotoxic: inactive; FLuc counter: inactive; p53 reactivator: inactive

How did Cc1cc(/C=C2\SC(=S)NC2=O)cc(C)c1O do in these assays?
Rab9 prom act: inactive; NPC1 promoter act: inactive; ELG1 genotoxic: inactive; FLuc counter: 8.5µM; p53 reactivator: inconclusive

Results for O=C(NCCc1c[nH]c2ccccc12)c1ccc(Cl)cc1 ?
Rab9 prom act: 2.82µM; NPC1 promoter act: 1.78µM; ELG1 genotoxic: inconclusive; FLuc counter: 10.7µM; p53 reactivator: inactive

What do the screens show for `C/C(=N\NC(=O)c1cc(-c2cccc(OC(C)C)c2)nc2ccccc12)c1cccnc1`?
Rab9 prom act: inconclusive; NPC1 promoter act: inactive; ELG1 genotoxic: inactive; FLuc counter: 0.601µM; p53 reactivator: inactive

What do the screens show for `Cc1ccccc1Nc1nc2ccccc2s1`?
Rab9 prom act: 2.5µM; NPC1 promoter act: 3.5µM; ELG1 genotoxic: inconclusive; FLuc counter: 4.8µM; SMN2 splice enh: 11µM; p53 reactivator: inconclusive

What do the screens show for `c1ccc(-c2nnc(NC3=NCCC3)o2)cc1`?
Rab9 prom act: 0.35µM; NPC1 promoter act: inconclusive; ELG1 genotoxic: 1.8µM; FLuc counter: 6µM; SMN2 splice enh: 8.9µM; p53 reactivator: inactive

How did CC(=O)Nc1ccc(NC(=O)c2ccc(COc3ccc(C)cc3)o2)cc1 do in these assays?
Rab9 prom act: inconclusive; NPC1 promoter act: inconclusive; ELG1 genotoxic: inactive; FLuc counter: inactive; p53 reactivator: inactive

Results for COc1cc(/C=N/NC(=O)c2ccncc2)ccc1OCc1cnc(Cl)s1 ?
Rab9 prom act: inactive; NPC1 promoter act: inactive; ELG1 genotoxic: inactive; FLuc counter: inactive; SMN2 splice enh: 13µM; p53 reactivator: inactive

Results for CCN(Cc1ccccc1)S(=O)(=O)c1ccc(F)c(C(=O)Nc2ccc(C(C)C)cc2)c1 ?
FLuc counter: inactive

What do the screens show for `COc1cc2c(cc1NC(=O)c1ccco1)CCCC2`?
Rab9 prom act: inconclusive; NPC1 promoter act: inactive; ELG1 genotoxic: inactive; FLuc counter: 21µM; SMN2 splice enh: inactive; p53 reactivator: inactive

Results for CCC(=O)N1CCc2cc(S(=O)(=O)NC(CC(C)C)C(=O)NCc3ccc(F)cc3)ccc21 (stereo not drawn) ?
FLuc counter: inactive; SMN2 splice enh: inactive

Results for CC(=O)c1ccc(C(=O)N(Cc2cccnc2)c2nc3c(Cl)cccc3s2)cc1 ?
FLuc counter: inactive

What do the screens show for `O=C(COc1ccccc1)Nc1cc(Cl)ccc1Cl`?
Rab9 prom act: inactive; NPC1 promoter act: inactive; ELG1 genotoxic: inactive; FLuc counter: inconclusive; p53 reactivator: inactive

What do the screens show for `Cc1ccc(Cn2c(=O)c3cccnc3n(CC(=O)Nc3cc(Cl)ccc3C)c2=O)cc1`?
FLuc counter: inactive; SMN2 splice enh: inactive

Results for CCOC(=O)c1ccc(N/C=C\C(=O)c2cccc(OC)c2)cc1 ?
Rab9 prom act: inconclusive; NPC1 promoter act: inconclusive; ELG1 genotoxic: inactive; FLuc counter: 3.01µM; SMN2 splice enh: inconclusive; p53 reactivator: inconclusive

Results for Cc1ccccc1OC(C)C(=O)Nc1ccc(S(=O)(=O)Nc2nccs2)cc1 (stereo not drawn) ?
Rab9 prom act: inactive; NPC1 promoter act: inactive; ELG1 genotoxic: inactive; FLuc counter: inactive; p53 reactivator: inactive

What do the screens show for `COc1ccc2ccc(=O)oc2c1`?
Rab9 prom act: inactive; NPC1 promoter act: inactive; ELG1 genotoxic: inactive; FLuc counter: inactive; SMN2 splice enh: inactive; p53 reactivator: inactive

Results for COc1ccc2ccc3c(c2c1)N=CC1(O3)N(C)c2ccccc2C1(C)C (stereo not drawn) ?
Rab9 prom act: inactive; NPC1 promoter act: inactive; ELG1 genotoxic: inactive; FLuc counter: inactive; SMN2 splice enh: inactive; p53 reactivator: inactive

How did Cc1c(C)c2ccc(OCC(=O)c3ccccc3)cc2oc1=O do in these assays?
Rab9 prom act: 3.5µM; NPC1 promoter act: 2.2µM; ELG1 genotoxic: inconclusive; FLuc counter: inconclusive; p53 reactivator: inactive

How did COC(=O)CNC(=O)C1(CC(C)C)C=CCN1C(C)=O (stereo not drawn) do in these assays?
SMN2 splice enh: 13µM

How did Cc1ccnc(NS(=O)(=O)c2ccc(NC(=O)CSc3nc(-c4ccccc4)cc(=O)[nH]3)cc2)n1 do in these assays?
Rab9 prom act: inactive; NPC1 promoter act: inactive; ELG1 genotoxic: inactive; FLuc counter: 13µM; SMN2 splice enh: inactive; p53 reactivator: inactive

What do the screens show for `O=C(Nc1nc2c(F)cc(F)cc2s1)c1ccc([N+](=O)[O-])o1`?
Rab9 prom act: 1.58µM; NPC1 promoter act: 2.24µM; ELG1 genotoxic: inactive; FLuc counter: 16.9µM; p53 reactivator: inconclusive

Results for CC(C)c1ccc(/C=C/C(=O)NC2=NCCS2)cc1 ?
Rab9 prom act: 0.32µM; NPC1 promoter act: 0.32µM; ELG1 genotoxic: inconclusive; FLuc counter: 1.3µM; SMN2 splice enh: 1.8µM; p53 reactivator: inconclusive

Results for Cc1cc(NC(=O)c2cc3ccccc3o2)cc(C)c1OCC(=O)N1CCOCC1 ?
Rab9 prom act: inactive; NPC1 promoter act: inactive; ELG1 genotoxic: inactive; FLuc counter: 12µM; SMN2 splice enh: inactive; p53 reactivator: inconclusive

How did COc1ccc(C(=O)Nc2ccccc2C(=O)N/N=C/c2ccncc2)cc1OC do in these assays?
Rab9 prom act: inconclusive; NPC1 promoter act: 2µM; ELG1 genotoxic: inactive; FLuc counter: 0.24µM; p53 reactivator: inactive

How did O=C(Nc1nccs1)c1ccc(COc2ccccc2Cl)o1 do in these assays?
Rab9 prom act: inactive; NPC1 promoter act: inactive; ELG1 genotoxic: inactive; FLuc counter: inconclusive; SMN2 splice enh: inactive; p53 reactivator: inactive
